40 sequences from the supplement of paper PMC6555819 can be followed below.

This test has as its system VDR homodimer (NR concentration 270 nM). Kind of test: PBM binding z-score (relative to random genomic background probes); higher = stronger binding; sequences stand for … in GC…GCGATTGACAGCGTAGAATGAAGG
In outline:
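On custom Agilent 4×180K arrays, double-stranded probes with 34-nt variable regions carried direct-repeat seeds, single-nucleotide variants, half-site ablations or random human genomic background. Ligand-free nuclear receptor dimers were applied for 1 h, and binding was read with antibodies against each partner (one per run). Binding z-scores come from regression-normalized fluorescence, with the random background probes as reference.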
Regarding CCTTACGGGTCAAGGTTTTAGCACGGGTGGTACG, the PBM binding z-score was 0.742.
For ATCGAAAGGTCGTGAGGTGAGTGTACAGAAAGGC, the PBM binding z-score was 1.41.
The value for TCTTGTAGATCGGCAGGTTAAGAAAGCTGGCCAA was -0.0576.
For ATCTCTAGGTAACAAGTTCAGTGTAAGAGAGGAC, the PBM binding z-score came to 2.99.
The value for ATATGTAGGTTACATCCCGGTCATTCAGGCTATG was 1.12; that for GCAGACAGGTGAGACGCAGGTAACTCAGGGTGGC was -0.464.
TAGCCTAGGTCAGGTCGGGCCAGTATACGCTATA gave a PBM binding z-score of 0.0294.
For GGAACGAGGGCAAAGTTGATCGCATCTGTCGACG, the PBM binding z-score was found to be 1.61.
The value for TGAATGAGGTTATAAGATCAGCGAACGTTGCAAA was 0.262; that for CGAAGGAGGGCATGAGTTGATAGCAAATGCCGAT was 0.969.
In turn, CAAACTAGGTCACGAAAGGTCAATGTCGAATGAC gave a PBM binding z-score of 2.77.
Turning to GTACCACGGTGAATAGGTCGTTGATGAGTAGGCG, the PBM binding z-score was found to be 0.098.
As for CCTTACGTGTCACTCCAGGTTATAGCATCGGAGT, the PBM binding z-score came to 1.24.
With TGACCAAGGTGAGCTGAGGTCGTTGATCCAACTC, the PBM binding z-score stood at 1.7.
Regarding TTACCAAGGCGAGCTGAGGTCGTTGATCCAACTC, the PBM binding z-score was 1.49.
The value for ATACCAAGGTGGTCGTGAGGTCGTTGATACTAAC was 3.47; that for AGAATGAGGTTATACGTAGATCAGGGGAGAAAGT was 1.45; that for GCTAGTTGATCAGTAAAAGGTCACACACCGGTCG was 1.8.
In turn, CAAACTAGGTCACCGGAAGTTCAAAGTCCGCATG came in with a PBM binding z-score of 4.8.
Regarding GGAACGAGGGCAAAGATGATAGCATCTGTCGACG, the PBM binding z-score worked out at 0.578.
The value for TAGTCTAGGTCATGGGCCAGTATACCACGCGAAC was 0.773.
Take CGTCCAACGTCAGAGAGGTCAGTGAATGCCGAGT: the PBM binding z-score amounted to 1.67.
Consider TCGCGTAGGTTAGGGGCATTCAGAATGGCGTCGA, for which the PBM binding z-score was determined as 0.649.
The value for CCGACTGGGGCAGAAAGGATACCATACCATCCGG was -0.566; that for ATCTCTAGGTAAAGATAGTTCAGGGAATGCAAAT was 0.47.
For TAGCCTAGGTCGTGCGGGCCAGTATAGTGTCGGC the value was -0.502; for GCGACTGGGGCAACAGCAGGTTACCATAACTTAA, -0.281.
The value for ACTAGCAGGCCAGGTTTGGGTCACTCAAACAAAG was -0.155.
On to TCTCGGAGGACAGGAAAGGTCAGAGCTCGACATC, for which the PBM binding z-score turned out to be 0.606.
For CTCGAAAGGTCGTGCTCACGTGAGTATACCAAAC the value was 1.06.
TGAATGAGGTTATAAGATAAGGGAACGTTGCAAA: the PBM binding z-score was 0.0331.
As for TCTCGGAGGACACGAATGTCAGAGCTTTCCAGAG, the PBM binding z-score is -0.491.
The sequence TCGAGTAGGCTAGGGGCATTCAGAATGGCGTCGA returned a PBM binding z-score of -0.279.
For CGAACGAGGGCATGAGCTGATAGCAAATGCCGAT, the PBM binding z-score was 0.803.
TCTAGTTGGTCAAAAGTCACACACTCGAAATGCG returned a PBM binding z-score of 0.578.
Regarding CGTCTAAGGTCAGAGAGGTCAGTGAATGCCGAGT, the PBM binding z-score is 5.7.
The value for CATCGGAGGACAGAAGGTCAGAGCTGTCCGCTTT was 0.139; that for ACAGACAGGTTAGTGAAGGTAACTCAGCTGGACG was -0.0977; that for TCAGACAGGTGAAGGTAACGCAGGTACGCAGTCG was -0.187.
For CGAACTAGGTCAAGGTCAGTGAATCTCCGCACGC the value was 2.14.
